Measurements taken from the supplement of paper PMC13380429.

Experiments:
[1] = system: Vero E6 infected with SARS-CoV-2; experiment: morphology score (similarity to uninfected cells); higher = more like uninfected cells; conditions: 24 h
[2] = system: Vero E6 infected with SARS-CoV-2; experiment: SARS-CoV-2 infection rate relative to infected DMSO; higher = more infection, active = 60 or less; conditions: 24 h

`CN(Cc1ccccc1)C(=O)[C@H](Cc1ccc2ccccc2c1)NC(=O)[C@@H]1C[C@@H](O)CN1C(=O)c1cn(C)c2ccccc12` (10 µM) was tested, and the morphology score [1] was 0.179 and the SARS-CoV-2 infection rate [2] was 104% (inactive).

With `COc1cc2/c(=N/c3ccc(Br)cc3F)nc[nH]c2cc1OCC1CCN(C)CC1` [vandetanib] (10 µM) the morphology score [1] was 0.0459 and the SARS-CoV-2 infection rate [2] was 102% (inactive).

With `O=C1C(=O)N(Cc2ccc(Cl)c(Cl)c2)c2ccccc21` [apoptosis-activator-II] (10 µM) the morphology score [1] was 0.0389 and the SARS-CoV-2 infection rate [2] was 104% (inactive).

For `C[C@H](CCC(=O)O)[C@H]1CC[C@H]2[C@@H]3CC[C@@H]4C[C@H](O)CC[C@]4(C)[C@H]3C[C@H](O)[C@]12C` [deoxycholic-acid] (10 µM), the morphology score [1] was 0.0921 and the SARS-CoV-2 infection rate [2] was 104% (inactive).

For `O=C(O)c1cc2cccc([N+](=O)[O-])c2[nH]1` (10 µM), the morphology score [1] was -0.0876 and the SARS-CoV-2 infection rate [2] was 100% (inactive).

`c1ccc([C@@H]2C[C@H]2NC2CCNCC2)cc1` (10 µM) was tested, and the morphology score [1] was -0.09 and the SARS-CoV-2 infection rate [2] was 114% (inactive).

With `CC(=O)C(=Cc1cc(O)c(O)c([N+](=O)[O-])c1)C(C)=O` [nitecapone] (10 µM) the morphology score [1] was 0.103 and the SARS-CoV-2 infection rate [2] was 102% (inactive).

For `C[C@@H](O)[C@H]1C(=O)N2C(C(=O)O)=C(S[C@@H]3CN[C@H](CNS(N)(=O)=O)C3)[C@H](C)[C@H]12` [doripenem] (10 µM), the morphology score [1] was 0.131 and the SARS-CoV-2 infection rate [2] was 100% (inactive).

`COc1cc(OC)cc(N(CCNC(C)C)c2ccc3ncc(-c4cnn(C)c4)nc3c2)c1` [erdafitinib] (0.833333 µM) was tested, and the morphology score [1] was 0.151 and the SARS-CoV-2 infection rate [2] was 108% (inactive).

For `Cn1ccc2cc3c(cc21)CCN3C(=O)Nc1cccnc1` (10 µM), the morphology score [1] was 0.204 and the SARS-CoV-2 infection rate [2] was 99% (inactive).

For `C[C@]12N[C@H](Cc3ccccc31)c1ccccc12` [dizocilpine-(-)] (10 µM), the morphology score [1] was 0.247 and the SARS-CoV-2 infection rate [2] was 106% (inactive).

`Nc1ncnc2c1ncn2[C@@H]1O[C@@H]2COP(=O)(O)O[C@H]2[C@H]1O` [cyclic-AMP] (10 µM) was tested, and the morphology score [1] was 0.255 and the SARS-CoV-2 infection rate [2] was 86.5% (inactive).

With `O=C(Nc1cc(C(F)(F)F)cc(C(F)(F)F)c1)c1cc(Cl)ccc1O` [IKK-2-inhibitor-V] (10 µM) the morphology score [1] was -0.2 and the SARS-CoV-2 infection rate [2] was 104% (inactive).

For `NC(=S)N/N=C/c1ncccc1N` [triapine] (0.833333 µM), the morphology score [1] was 0.051 and the SARS-CoV-2 infection rate [2] was 106% (inactive).

In the case of `CC[C@@]1(O)C(=O)OCc2c1cc1n(c2=O)Cc2cc3c(CN(C)C)c(O)ccc3nc2-1` [topotecan] (10 µM), the morphology score [1] is reported as 0.0619 and the SARS-CoV-2 infection rate [2] is reported as 108% (inactive).

With `CC(C)(F)C[C@H](N[C@@H](c1ccc(-c2ccc(S(C)(=O)=O)cc2)cc1)C(F)(F)F)C(=O)NC1(C#N)CC1` [odanacatib] (10 µM) the morphology score [1] was 0.161 and the SARS-CoV-2 infection rate [2] was 96.5% (inactive).

In the case of `NCCCCCc1c[nH]cn1` [impentamine] (10 µM), the morphology score [1] is reported as 0.128 and the SARS-CoV-2 infection rate [2] is reported as 92.5% (inactive).

In the case of `COc1ccccc1C(=O)Nc1cccc(NC(=O)c2cccc(C)c2)c1` (10 µM), the morphology score [1] is reported as 0.257 and the SARS-CoV-2 infection rate [2] is reported as 96.5% (inactive).

For `O=C(O)c1ccc2c(c1)C(=O)N(c1cccc(Oc3ccc([N+](=O)[O-])cc3)c1)C2=O` (10 µM), the morphology score [1] was 0.173 and the SARS-CoV-2 infection rate [2] was 99.5% (inactive).

For `Cc1cc2c(OCC(CNC(C)(C)C)OC(=O)c3ccccc3)cccc2[nH]1` (stereo not drawn) [bopindolol] (10 µM), the morphology score [1] was 0.12 and the SARS-CoV-2 infection rate [2] was 110% (inactive).

In the case of `NC(=S)N/N=C/c1coc2ccccc2c1=O.[Cl][Cu][Cl]` (10 µM), the morphology score [1] is reported as -0.124 and the SARS-CoV-2 infection rate [2] is reported as 110% (inactive).

For `O=C(c1cccc(Cl)c1F)N1CCN(Cc2cccc(Nc3nccs3)n2)CC1` (0.833333 µM), the morphology score [1] was 0.202 and the SARS-CoV-2 infection rate [2] was 107% (inactive).

In the case of `COCCOCCOc1ccc(C2=N[C@@](C)(C(=O)O)CS2)c(O)c1` (10 µM), the morphology score [1] is reported as 0.128 and the SARS-CoV-2 infection rate [2] is reported as 102% (inactive).

For `CC(C)CC(=O)Nc1n[nH]c2c1CN(C(=O)C1CCN(C)CC1)C2(C)C` (10 µM), the morphology score [1] was 0.099 and the SARS-CoV-2 infection rate [2] was 113% (inactive).

For `O=C(O[C@H]1C[C@H]2CC[C@@H](C1)[N+]21CCCC1)C(O)(c1ccccc1)c1ccccc1` [trospium] (10 µM), the morphology score [1] was 0.0583 and the SARS-CoV-2 infection rate [2] was 102% (inactive).

With `CN1[C@@H]2CC[C@H]1C[C@@H](OC(=O)N1Cc3ccccc3NC1=O)C2` (10 µM) the morphology score [1] was 0.0635 and the SARS-CoV-2 infection rate [2] was 108% (inactive).

With `CNC(=O)c1c(-c2ccc(F)cc2)oc2cc(N(CCO)S(C)(=O)=O)c(C3CC3)cc12` [nesbuvir] (10 µM) the morphology score [1] was 0.111 and the SARS-CoV-2 infection rate [2] was 104% (inactive).

`CCOc1nc2cccc(C(=O)OCc3oc(=O)oc3C)c2n1Cc1ccc(-c2ccccc2-c2noc(=O)[nH]2)cc1` [azilsartan-medoxomil] (10 µM) was tested, and the morphology score [1] was -0.168 and the SARS-CoV-2 infection rate [2] was 116% (inactive).

`C/C(=N\NC(=O)C(NC(=O)c1ccccc1)c1n[nH]c(=O)c2ccccc12)c1cccc(Br)c1` (stereo not drawn) (10 µM) was tested, and the morphology score [1] was 0.029 and the SARS-CoV-2 infection rate [2] was 98.5% (inactive).

For `NC(=S)N/N=C/c1ccncc1` [perchlozone] (10 µM), the morphology score [1] was -0.0589 and the SARS-CoV-2 infection rate [2] was 114% (inactive).

`CN(C)CCOC(c1ccccc1)c1ccccc1` [diphenhydramine] (10 µM) was tested, and the morphology score [1] was 0.203 and the SARS-CoV-2 infection rate [2] was 86.5% (inactive).

`Nc1nc2cc(-c3ccc4ncc(C(=O)N5CCOCC5)n4c3)ccc2o1` (10 µM) was tested, and the morphology score [1] was 0.241 and the SARS-CoV-2 infection rate [2] was 92% (inactive).

In the case of `CN1CCN(CCOc2cc(OC3CCOCC3)c3c(Nc4c(Cl)ccc5c4OCO5)ncnc3c2)CC1` [saracatinib] (10 µM), the morphology score [1] is reported as -0.132 and the SARS-CoV-2 infection rate [2] is reported as 110% (inactive).

In the case of `CN(C(=O)CN1C(=O)COc2cc(Cl)c(Cl)cc21)[C@@H](CN1CCCC1)c1ccc(-c2cccc(C(N)=O)c2)cc1` (0.833333 µM), the morphology score [1] is reported as 0.0807 and the SARS-CoV-2 infection rate [2] is reported as 104% (inactive).

For `CC(=O)OCC1=C(C(=O)O)N2C(=O)[C@@H](NC(=O)CCCC(N)C(=O)O)C2SC1` (stereo partly drawn) [cephalosporin-c-zn] (10 µM), the morphology score [1] was 0.00489 and the SARS-CoV-2 infection rate [2] was 97% (inactive).

For `C=CC[N@@+]12CC[C@@]34c5ccccc5N5/C=C6/[C@H]7C[C@H]8[C@@]9(CC[N@@+]8(CC=C)C/C7=C/CO)c7ccccc7N(/C=C(/[C@@H](C[C@@H]31)/C(=C\CO)C2)[C@H]54)[C@@H]69` [alcuronium] (10 µM), the morphology score [1] was -0.108 and the SARS-CoV-2 infection rate [2] was 114% (inactive).

For `Cn1nc(-c2cccc(F)c2)n(C)c1=S` [suritozole] (10 µM), the morphology score [1] was 0.141 and the SARS-CoV-2 infection rate [2] was 101% (inactive).

`CCS(=O)(=O)N(C)[C@@H]1c2cc(C#N)ccc2OC(C)(C)[C@H]1O.CCS(=O)(=O)N(C)[C@H]1c2cc(C#N)ccc2OC(C)(C)[C@@H]1O` (racemic) [chromanol-(+/-)] (10 µM) was tested, and the morphology score [1] was 0.241 and the SARS-CoV-2 infection rate [2] was 98.5% (inactive).

`CN(C)C(=O)Oc1cc(OC(=O)N(C)C)cc(C(O)CNC(C)(C)C)c1` (stereo not drawn) [bambuterol] (10 µM) was tested, and the morphology score [1] was -0.145 and the SARS-CoV-2 infection rate [2] was 114% (inactive).

For `CCCNC(=O)Nc1ccc(Oc2ncnc3cc(OC)c(OC)cc23)cc1Cl` (10 µM), the morphology score [1] was -0.0266 and the SARS-CoV-2 infection rate [2] was 108% (inactive).

`CNc1cc(OC)c(C(=O)NC2CCN(Cc3ccccc3)C2C)cc1Cl` (stereo not drawn) [nemonapride] (10 µM) was tested, and the morphology score [1] was 0.642 and the SARS-CoV-2 infection rate [2] was 36.5% (active).

With `Nc1ccn([C@@H]2O[C@@](CO)(CCl)[C@@H](O)[C@H]2F)c(=O)n1` (10 µM) the morphology score [1] was -0.0112 and the SARS-CoV-2 infection rate [2] was 104% (inactive).

In the case of `[O-][S+](c1ccccc1)c1ccc2nnnn2n1` (stereo not drawn) (0.833333 µM), the morphology score [1] is reported as 0.19 and the SARS-CoV-2 infection rate [2] is reported as 85.5% (inactive).

`O=C(c1ccc(/C=C/c2n[nH]c3ccccc23)cc1)N1CCNCC1` (10 µM) was tested, and the morphology score [1] was 0.964 and the SARS-CoV-2 infection rate [2] was 94.5% (inactive).

For `OC[C@H]1O[C@H]([S-])[C@H](O)[C@@H](O)[C@@H]1O.[Au+]` [aurothioglucose] (10 µM), the morphology score [1] was -0.0654 and the SARS-CoV-2 infection rate [2] was 110% (inactive).

For `Cc1cc2nc3c(=O)[nH]c(=O)nc-3n(C[C@H](O)[C@H](O)[C@H](O)COP(=O)(O)O)c2cc1C` [riboflavin-5-phosphate-sodium] (10 µM), the morphology score [1] was 0.173 and the SARS-CoV-2 infection rate [2] was 102% (inactive).

In the case of `Clc1cccc(Nc2nnc(-c3ccccc3)c3ccccc23)c1` (10 µM), the morphology score [1] is reported as 0.2 and the SARS-CoV-2 infection rate [2] is reported as 94% (inactive).

In the case of `O=C1C[C@@H]2OCC=C3CN4CC[C@]56c7ccccc7N1[C@H]5[C@H]2[C@H]3C[C@H]46` [strychnine] (10 µM), the morphology score [1] is reported as 0.314 and the SARS-CoV-2 infection rate [2] is reported as 90% (inactive).

With `CN(C)CCCN1c2ccccc2Sc2ccc(Cl)cc21` [chlorpromazine] (0.833333 µM) the morphology score [1] was 0.071 and the SARS-CoV-2 infection rate [2] was 98.5% (inactive).

`Cc1cn([C@H]2C=C[C@@H](CO)O2)c(=O)[nH]c1=O` [stavudine] (10 µM) was tested, and the morphology score [1] was 0.031 and the SARS-CoV-2 infection rate [2] was 106% (inactive).

`COC(=O)C1=C(C)NC(C)=C(C(=O)NCCCN2CCC(c3ccccc3)(c3ccccc3)CC2)C1c1ccc([N+](=O)[O-])cc1` (stereo not drawn) (0.833333 µM) was tested, and the morphology score [1] was 0.212 and the SARS-CoV-2 infection rate [2] was 98.5% (inactive).

For `COc1ccc(CCN2CCN(CCCc3ccccc3)CC2)cc1OC` [cutamesine] (10 µM), the morphology score [1] was -0.0482 and the SARS-CoV-2 infection rate [2] was 106% (inactive).

`CCCn1c(=O)c2nc(-c3ccccc3)[nH]c2n(CCC)c1=O` [1,3-dipropyl-8-phenylxanthine] (10 µM) was tested, and the morphology score [1] was 0.102 and the SARS-CoV-2 infection rate [2] was 104% (inactive).

`Cn1c(=O)[nH]c2ncn(C)c2c1=O` [paraxanthine] (10 µM) was tested, and the morphology score [1] was 0.141 and the SARS-CoV-2 infection rate [2] was 110% (inactive).

For `O=C1c2cccc(O)c2C(=O)c2c(O)cc(CO)cc21` [aloe-emodin] (10 µM), the morphology score [1] was 0.29 and the SARS-CoV-2 infection rate [2] was 101% (inactive).

`CCOc1ccc(Nc2nc(-c3c(C)nc4ccccn34)cs2)cc1` (0.833333 µM) was tested, and the morphology score [1] was -0.00134 and the SARS-CoV-2 infection rate [2] was 102% (inactive).

With `Nc1ccc2ncnc(NCCc3ccc(Oc4ccccc4)cc3)c2c1` (10 µM) the morphology score [1] was -0.17 and the SARS-CoV-2 infection rate [2] was 102% (inactive).

With `CCC(=O)N1CCN(c2ccc(-n3c(=O)ccc4cnc5ccc(-c6cnc7ccccc7c6)cc5c43)cc2C(F)(F)F)CC1` [torin-1] (10 µM) the morphology score [1] was -0.0739 and the SARS-CoV-2 infection rate [2] was 107% (inactive).

For `c1ccc(C(NCCNC(c2ccccc2)c2ccccc2)c2ccccc2)cc1` (10 µM), the morphology score [1] was 0.14 and the SARS-CoV-2 infection rate [2] was 101% (inactive).
